Our source for the z-score and composite z-score values is PubChem BioAssay.

Experiment [1] is described as follows: E. coli DRC41 culture turbidity changes, primary screen, E. coli filamentation inducer project, strain DRC41, OD650, 48 h (AID 1152).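 Further: E. coli MC1000 strain DRC41 lacking acrAB efflux pump and sulA.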 The conditions noted are these: E. coli DRC41 (acrAB sulA), higher = more signal, called active from +8 up or from −8 down.
The nature of experiment [2]: small-molecule binders of probe aLefty1, primary screen, biochemical, small-molecule microarray, 635/667 nm fluorescence (AID 1153).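 Further: score merges spot fluorescence with signal-to-noise ratio from the scanned slide images.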 The note with it: higher = more signal.
The nature of experiment [3]: PSAC antagonists in infected red cells, primary screen, cell-based, P. falciparum Indochina, OD700, 1 h (AID 1154). The note with it: P. falciparum Indochina infected RBC osmotic lysis, higher = more signal, called active from +8 up or from −8 down.
Experiment [4] is described as follows: PSAC antagonists in infected red cells, primary screen, cell-based, P. falciparum Indochina, OD700, 2 h (AID 1155).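 Further: lysis reports solute entry through the parasite surface anion channel PSAC; channel blockers reduce lysis of infected cells.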 The note with it: P. falciparum Indochina infected erythrocytes, osmotic lysis OD700; higher = more signal, called active from +8 up or from −8 down.
Experiment [5] can be described thus: osmotic lysis modulators in infected erythrocytes, primary screen, PSAC antagonist project, cell-based, P. falciparum Indochina, OD700, 3 h (AID 1156). The conditions noted are these: higher = more signal, called active from +8 up or from −8 down.
The nature of experiment [6]: PSAC antagonists in infected red cells, primary screen, cell-based, P. falciparum Indochina, OD700, 18 h (AID 1157). The conditions noted are these: P. falciparum Indochina infected erythrocytes, osmotic lysis OD700, 18 h; higher = more signal, called active from +8 up or from −8 down.
The nature of experiment [7]: modulators of S6 phosphorylation in cells, primary screen, cell-based, A549, cytoblot, luminescence, serum-stimulated (AID 1158).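 Further: serum-stimulated A549 lung adenocarcinoma cells; signal is phosphorylated S6 detected by cytoblot immunostaining with HRP secondary.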 The conditions noted are these: A549 phospho-S6 cytoblot, 5 h, higher = more signal.
The target of experiment [8] is NADPH oxidase 2 (Homo sapiens) (UniProt P04839). Nature of the experiment: NOX2-dependent H2O2 signal modulators, primary screen, NOX inhibitor project, cell-based, HEK293-NOX2, PMA-stimulated, Amplex Red fluorescence (AID 1159). Further: test concentration not given here. The conditions noted are these: 45 min, higher = more signal, called active from +8 up or from −8 down.
Chain of NADPH oxidase 2 (Homo sapiens) (P04839 whole entry, looked up): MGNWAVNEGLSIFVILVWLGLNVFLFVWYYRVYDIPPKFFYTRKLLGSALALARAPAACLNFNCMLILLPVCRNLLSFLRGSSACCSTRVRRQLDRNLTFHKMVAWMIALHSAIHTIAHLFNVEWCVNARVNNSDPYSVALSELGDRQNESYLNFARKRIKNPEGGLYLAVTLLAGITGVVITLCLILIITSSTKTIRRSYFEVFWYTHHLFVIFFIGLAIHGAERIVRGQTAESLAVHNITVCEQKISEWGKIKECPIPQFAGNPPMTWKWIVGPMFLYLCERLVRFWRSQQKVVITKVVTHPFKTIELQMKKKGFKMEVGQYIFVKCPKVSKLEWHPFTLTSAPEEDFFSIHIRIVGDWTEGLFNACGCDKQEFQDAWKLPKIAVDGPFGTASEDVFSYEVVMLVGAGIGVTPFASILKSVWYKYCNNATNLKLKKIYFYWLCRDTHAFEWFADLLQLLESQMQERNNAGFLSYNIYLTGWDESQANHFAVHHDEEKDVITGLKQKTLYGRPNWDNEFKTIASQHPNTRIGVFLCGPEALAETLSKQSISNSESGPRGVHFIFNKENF
In experiment [9] the target is NADPH oxidase 4 (Homo sapiens) (UniProt Q9NPH5). Nature of the experiment: NOX4-dependent H2O2 signal modulators, primary screen, NOX inhibitor project, cell-based, HEK293-NOX4, tetracycline-induced, Amplex Red fluorescence (AID 1160). The conditions noted are these: 45 min, higher = more signal, called active from +8 up or from −8 down.
Chain of NADPH oxidase 4 (Homo sapiens) (Q9NPH5 whole entry, looked up): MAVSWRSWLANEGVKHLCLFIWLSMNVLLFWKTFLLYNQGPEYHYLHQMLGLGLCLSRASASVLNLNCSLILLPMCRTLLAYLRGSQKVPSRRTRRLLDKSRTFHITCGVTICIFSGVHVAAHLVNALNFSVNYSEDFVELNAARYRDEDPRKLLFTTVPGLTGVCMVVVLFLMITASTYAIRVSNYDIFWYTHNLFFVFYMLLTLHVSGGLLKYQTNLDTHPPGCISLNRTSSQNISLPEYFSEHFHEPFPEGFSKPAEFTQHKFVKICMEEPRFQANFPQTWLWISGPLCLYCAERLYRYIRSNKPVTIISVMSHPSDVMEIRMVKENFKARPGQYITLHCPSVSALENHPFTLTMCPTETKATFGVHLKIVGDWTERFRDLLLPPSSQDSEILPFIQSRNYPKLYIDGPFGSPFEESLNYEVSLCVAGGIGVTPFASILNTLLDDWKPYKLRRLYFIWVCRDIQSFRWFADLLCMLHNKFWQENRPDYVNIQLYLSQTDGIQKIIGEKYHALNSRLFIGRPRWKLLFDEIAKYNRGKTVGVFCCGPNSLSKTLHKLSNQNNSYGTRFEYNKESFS
For experiment [10], the target named is NADPH oxidase 5 (Homo sapiens) (UniProt Q96PH1). In words: NOX5-dependent H2O2 signal modulators, primary screen, NOX inhibitor project, cell-based, HEK293-NOX5, Amplex Red fluorescence (AID 1161). The conditions noted are these: HEK293-NOX5, ionomycin, 45 min, higher = more signal.
Chain of NADPH oxidase 5 (Homo sapiens) (Q96PH1 whole entry, looked up): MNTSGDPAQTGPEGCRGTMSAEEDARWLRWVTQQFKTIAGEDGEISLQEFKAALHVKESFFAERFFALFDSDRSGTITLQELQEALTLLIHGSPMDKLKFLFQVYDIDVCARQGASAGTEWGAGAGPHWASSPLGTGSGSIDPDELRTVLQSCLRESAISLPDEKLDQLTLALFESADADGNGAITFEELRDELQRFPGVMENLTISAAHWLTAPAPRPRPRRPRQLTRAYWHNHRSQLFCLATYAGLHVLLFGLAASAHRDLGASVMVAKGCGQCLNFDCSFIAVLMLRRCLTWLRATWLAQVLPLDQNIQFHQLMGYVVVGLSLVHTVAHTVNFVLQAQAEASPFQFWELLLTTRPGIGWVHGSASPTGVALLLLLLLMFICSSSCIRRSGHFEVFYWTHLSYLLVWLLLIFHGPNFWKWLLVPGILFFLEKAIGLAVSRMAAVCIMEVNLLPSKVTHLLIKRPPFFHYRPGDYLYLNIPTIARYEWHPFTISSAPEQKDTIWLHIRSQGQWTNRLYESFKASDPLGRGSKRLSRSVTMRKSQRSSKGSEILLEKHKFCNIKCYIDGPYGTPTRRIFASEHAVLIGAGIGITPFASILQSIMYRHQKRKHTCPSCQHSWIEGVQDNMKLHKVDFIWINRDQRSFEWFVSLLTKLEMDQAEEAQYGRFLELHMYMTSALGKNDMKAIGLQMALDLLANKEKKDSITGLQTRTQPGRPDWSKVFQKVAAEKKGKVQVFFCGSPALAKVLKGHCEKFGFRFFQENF
A short description of experiment [11]: A549 cell viability effects, profiling panel, calcein-AM fluorescence, 48 h, basal (AID 1162). Further: test concentration not given here. The conditions noted are these: higher = more signal.
A short description of experiment [12]: adipocyte viability effects, profiling panel, cell-based, 3T3-L1 adipocytes, calcein-AM fluorescence, 48 h, basal (AID 1163). Further: test concentration not given here. The conditions noted are these: 3T3-L1 adipocytes viability, higher = more signal.
Experiment [13] in a line: HepG2 cell viability effects, profiling panel, calcein-AM fluorescence, 48 h, basal (AID 1164). Further: test concentration not given here. The note with it: higher = more signal.
The nature of experiment [14]: MM1S cell viability effects, profiling panel, calcein-AM fluorescence, 48 h, basal (AID 1165).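 Further: viability of MM1S multiple myeloma cells under basal unstimulated conditions; test concentration not given here.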 The conditions noted are these: higher = more signal.
The nature of experiment [15]: basal RPMI8226 viability, no added stimulus, profiling panel, cell-based, calcein-AM fluorescence, 48 h, PK04 Diversity Set (AID 1166).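 Further: cells grown under basal conditions without added stimulus; test concentration not given here.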 The conditions noted are these: RPMI8226 myeloma viability, higher = more signal.
The nature of experiment [16]: basal HepG2 mitochondrial membrane potential changes, profiling panel, cell-based, JC-1 fluorescence, 24 h, 100 nL compound (AID 1167). Further: test concentration not given here. The conditions noted are these: higher = more signal.
Experiment [17] in a line: basal 3T3-L1 adipocyte mitochondrial potential changes, profiling panel, cell-based, JC-1 fluorescence, 3T3-L1 adipocytes, 24 h, 100 nL compound (AID 1168). Further: test concentration not given here. The note with it: JC-1 mitochondrial fluorescence, higher = more signal, called active from +8 up or from −8 down.
A short description of experiment [18]: basal RPMI8226 mitochondrial membrane potential changes, profiling panel, cell-based, JC-1 fluorescence, 24 h, 100 nL compound (AID 1169). Further: test concentration not given here. The conditions noted are these: RPMI8226 myeloma, JC-1 mitochondrial potential fluorescence, higher = more signal.
A short description of experiment [19]: basal MM1S mitochondrial membrane potential changes, profiling panel, cell-based, JC-1 fluorescence, 24 h, 100 nL compound (AID 1170). Further: test concentration not given here. The note with it: higher = more signal.
Experiment [20] is described as follows: A549 lung cancer cell viability effects, profiling panel, resazurin fluorescence, 24 h, PK04 Diversity Set (AID 1171). Further: test concentration not given here. The conditions noted are these: higher = more signal, called active from +8 up or from −8 down. For orientation: The colour change of resazurin is a common sign of viable cells or microbes.

The source made the active and inactive calls.

`COC(=O)[C@H](C)NC(=O)CCC1CC(OC(=O)NCCc2ccc(F)cc2)CC2(CCCC(COC(=O)NCCC(C)C)O2)O1` (stereo not given in full): the z-score in [1] is -0.484 (inactive); in experiment [3] it was 21.1 (active); in experiment [4] it was 4.7 (inactive); in [5], 0.0444 (inactive); in experiment [6], 0.266 (inactive); in experiment [7] it was 1.14. Also, the z-score was 0.341 (inactive) in [8]; 0.302 (inactive) in [9]; -0.385 in experiment [10]; 1.22 in [11]; 0.464 in [12]; -0.814 in experiment [13]. Moreover, the z-score is -3.65 in experiment [14]; -0.883 in experiment [15]; -0.591 in experiment [16]; 0.521 (inactive) in experiment [17]; 0.198 in [18]; -1.51 in [19]. Also, in [20], the z-score is 0.693 (inactive). In experiment [2], this molecule gave a composite z-score of 0.0844.
For the molecule `O=C1C[C@@H](O)[C@@H](O)[C@@H]2[C@@H]3C(=O)N(C[C@@H]4CCCO4)C(=O)[C@@H]3CC[C@@H]12`, the z-score was 0.668 (inactive) in experiment [1]; 0.786 (inactive) in experiment [3]; -0.191 (inactive) in experiment [4]; 1 (inactive) in [5]; -0.0672 (inactive) in experiment [6]; 0.381 in experiment [7]. Also, the z-score is -1.38 (inactive) in experiment [8]; 0.529 (inactive) in experiment [9]; 0.624 in [10]; 0.708 in experiment [11]; -0.378 in experiment [12]; 1.12 in [13]. Besides, the z-score in experiment [14] is 0.107; in [15], -1.06; in experiment [16], 1.29; in experiment [17], -0.248 (inactive); in experiment [18], -0.407; in experiment [19], 0.345. Further, in experiment [20], the z-score was -0.582 (inactive). This molecule also returned a composite z-score in [2] of -0.284.
With `O=C(NN=C1C[C@@H](O)[C@@H](O)[C@@H]2[C@@H]3C(=O)N(C[C@@H]4CCCO4)C(=O)[C@@H]3CC[C@H]12)OCc1ccccc1`, the z-score in experiment [1] is 0.801 (inactive); in experiment [3], 1.35 (inactive); in experiment [4], 0.278 (inactive); in experiment [5], 0.284 (inactive); in experiment [6] it was 0.404 (inactive); in [7] it was -0.249. Moreover, the z-score was -0.92 (inactive) in experiment [8]; 0.0865 (inactive) in experiment [9]; -0.165 in experiment [10]; -0.0032 in experiment [11]; -0.0428 in experiment [12]; -0.718 in experiment [13]. For the same molecule, the z-score in [14] is 0.338; in experiment [15], -0.0238; in [16], -0.249; in experiment [17] it was -0.0601 (inactive); in experiment [18] it was 0.536; in experiment [19], -0.853. The z-score in [20] is -0.714 (inactive). In addition, the composite z-score in experiment [2] was determined as 0.318.
Consider `Cc1cc2c(nc1C)CCCCN2CC(C)ON=C1[C@H]2CCn3c(=O)n(-c4ccccc4)c(=O)n3[C@H]2[C@H](O)[C@@H]2O[C@H]12` (stereo not given in full), for which the z-score in experiment [1] is 1.03 (inactive); in experiment [3] it was 0.683 (inactive); in experiment [4] it was 0.0165 (inactive); in [5] it was 0.417 (inactive); in experiment [6] it was 0.122 (inactive); in [7], 0.0162. The z-score is -1.86 (inactive) in experiment [8]; -0.0659 (inactive) in [9]; 0.168 in experiment [10]; -0.333 in experiment [11]; -0.0663 in [12]; 0.305 in experiment [13]. The z-score in experiment [14] was -0.767; in [15] it was -1.21; in experiment [16], -0.439; in experiment [17] it was -0.521 (inactive); in [18], 0.407; in experiment [19] it was -0.974. Further, the z-score in [20] is -1.53 (inactive). The composite z-score in [2] is -0.0536.
